ALDH1A1 inh: inhibitors of human aldehyde dehydrogenase 1A1; Potency, µM (titrated, usually from 75.3 µM), for the others: top-dose activity, negative = inhibition, hits mostly inhibitors; P00352; 7.3% of 220,000 active; Purified ALDH1A1, NADH fluorescence, propionaldehyde substrate; active = well fitted inhibition curve with a large enough effect, not every such curve was filed as active; inconclusive = small, poorly fitted or top-dose-only effect, or another doubt; inactive = no such curve, though single readings can be large or run the other way;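 also: plate controls were no enzyme wells and a reference inhibitor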
HPGD inh: blocks human HPGD enzyme activity. 4.3% of 150,000 active. purified HPGD, NADH fluorescence kinetic, PGE2 substrate. P15428. Potency, µM, for the others: at the top dose activity change, negative = inhibition, hits mostly inhibitors; active = well fitted inhibition curve with a large enough effect, not every such curve was filed as active; inconclusive = small, poorly fitted or top-dose-only effect, or another doubt; inactive = no such curve, though single readings can be large or run the other way; also: % is scaled to controls: 0 for no effect and ±100 for the full control effect
Target sequence (P15428 whole entry, looked up): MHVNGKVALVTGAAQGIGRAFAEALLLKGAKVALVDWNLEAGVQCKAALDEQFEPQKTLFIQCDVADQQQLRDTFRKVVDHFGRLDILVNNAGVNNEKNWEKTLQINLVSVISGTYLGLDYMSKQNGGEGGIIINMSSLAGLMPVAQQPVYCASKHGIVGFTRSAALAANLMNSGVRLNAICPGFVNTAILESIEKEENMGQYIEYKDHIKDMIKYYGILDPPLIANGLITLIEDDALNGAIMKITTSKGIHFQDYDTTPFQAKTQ
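NADH formation kinetics: reaction with 30 uM PGE2 and 1 mM NAD+ (final), 20 nM enzyme, Tris-HCl pH 8 with Tween 20, after 15 min compound preincubation at room temperature. Fluorescence change, last versus first of five reads.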
KinaseGlo FLuc: counter-screen: inhibitors of Kinase-Glo firefly luciferase. Q27757. Kinase-Glo luciferase, ATP luminescence, 8 min. Potency, µM (titrated, usually from 38.3 µM), inactives show at the top dose activity change, negative = inhibition, hits mostly inhibitors. 0.28% of 200,000 active. AID 1379; also: % is scaled to controls: 0 for no effect and ±100 for the full control effect; nearly all actives have a fitted effect of over 60% in size
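Inhibition of Kinase-Glo luciferase light generation was assessed at 10 uM ATP in pH 7.2 imidazole buffer, with luminescence measured after eight minutes at ambient temperature.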
LMNA splice mod: modulators of lamin A splicing | HeLa LMNA splicing GFP/RFP minigene ratio, 48 h | 0.01% of 200,000 active | Potency, µM (doses to about 46.1 µM), for the others: top-dose ratio change, negative = inhibition, most hits filed as inhibitors; active = well fitted inhibition curve with a large enough effect in the signal ratio, with a control signal flat, not every such curve was filed as active; inconclusive = small, poorly fitted or top-dose-only effect, or effect the other way, or a change in a side signal; the % refers to the signal ratio; also: % is scaled to controls: 0 for no effect and ±100 for the full control effect
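S3 HeLa cells stably expressing lamin A-EGFP splicing minigene plus DsRed2, 600 cells/well, 48 h compound exposure at 37C. Laser-scanning cytometry; analysed as GFP (500-530 nm)/RFP (575-640 nm) total intensity ratio; 0.5% DMSO vehicle.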
HTT ATP protect: protects HTT-Q103 PC12 cells, measured by ATP | PC12 HTT-Q103 induced, cytoprotection, ATP luminescence, 40 h | Potency, µM (titrated, usually from 56.4 µM), inactives show cytoprotection (ATP increase), hits mostly activators | 0.14% of 230,000 active | AID 1471; also: % of control where 0% means no effect; nearly all actives have a fitted effect of over 45% in size
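ATP quantification (ATPlite) reports survival of PC12 cells in which tebufenozide, 100 nM final, switches on Htt exon 1 with 103 glutamines linked to GFP; compounds are titrated.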
HTT aggregate: reduces HttQ103-GFP aggregates in PC12 cells. AID 1688. Potency, µM (titrated, usually from 46.1 µM), for inactives: at the top dose activity change, negative = inhibition, hits mostly inhibitors. PC12 HttQ103-GFP aggregates, Acumen cytometry, 40 h. 1.1% of 220,000 active; also: % is scaled to controls: 0 for no effect and ±100 for the full control effect; nearly all actives have a fitted effect of over 60% in size
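PC12 cells with ecdysone-inducible HTT exon1 Q103-GFP, induced by 100 nM tebufenozide, given compounds in a concentration series. GFP aggregates (1–25 um, 6 SD above background) counted in lysates by laser-scanning cytometry, 488 nm excitation.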
An asterisk follows results filed as active; ? = inconclusive; · = no result shown; [ ] = another dose, or the depositor's remark. Hits are enriched below; roughly 9% of the tested compounds scored in any of these assays. Unless noted, calls follow the shape of the dose curve; as a rule, active = well fitted curve in the direction sought with a large enough effect; inconclusive = small, poorly fitted or top-dose-only effect, or another doubt; inactive = no such curve, though single readings can be large; an effect the other way counts as inactive or inconclusive. Potency is read from the fitted curve at half-maximal effect.

SMILES	ALDH1A1 inh	HPGD inh	KinaseGlo FLuc	LMNA splice mod	HTT ATP protect	HTT aggregate
Cc1cccc(C2CC(c3ccccc3)Nc3ncnn32)c1 (configuration not stated)	1%	-2%	0%	1%	-17%	10%
O=[N+]([O-])c1ccc(Oc2ccc(/C=N/O)cc2)nc1	1%	·	-1%	·	-26%[10 µM]	-10%[9.22 µM]
COc1ccc(N2CSC3=C(C#N)C(c4ccc(OC)c(OC)c4)CC(=O)N3C2)c(OC)c1 (configuration not stated)	11µM*	10µM*	-4%	1%	-8%	-13%
CN(CCCNC(=O)c1cn(C)c2ccc(S(=O)(=O)N(C)C)cc2c1=O)c1ccccc1	?	-3%	2%	?	-2%	20%
COc1ccc(/C=C/C(=O)c2ccc(O)cc2O)cc1	?	32µM*	-10%	?	·	·
CN(C)c1ccc(-c2nn3c(-c4ccc(Cl)cc4Cl)nnc3s2)cc1	0%	?	0%	?	12%[1.9 µM]	-16%
CCC1=C2CC[C@H]3C(=O)N(CC)C(=O)[C@H]3[C@H]2[C@@]2(C)C(=NCC(=O)OC)OC(=O)N2C1=O	8%	-2%	-1%	·	-9%	·
COC(=O)c1c(NC(=O)CSc2nc3ccccc3c(=O)n2-c2ccccc2)sc(C)c1C	22%	-19%	-1%	1%	·	2%
Cc1ccc(-n2c([O-])nc(-[n+]3ccccc3)c2C=O)cc1	8.9µM*	-15%	-8%	-5%	-1%	-5%
NS(=O)(=O)c1ccc(CCNc2ncnc3sccc23)cc1	8%	-15%	-1%	?	-2%	?
CCCCNC(=O)CSc1cc(=O)n(C)c2ccccc12	-9%	14µM*	0%	9%	-12%[10 µM]	-5%
CCCCCCOc1ccc(N2C(=O)CC(N3CCC(C(=O)OCC)CC3)C2=O)cc1 (configuration not stated)	?	8%	1%	5%	13%[10 µM]	17%
CCOC(=O)C1(Cc2ccc(OC)cc2)CCN(C(=O)[C@@H]2CCCN2C(C)=O)CC1	·	·	·	·	-1%[10 µM]	-20%[9.22 µM]
CCC(C)N=Cc1c(Nc2ccccc2)nc2c(C)cccn2c1=O (configuration not stated)	·	·	·	·	22%[10 µM]	-39%[9.22 µM]
N=C1c2ccccc2CN1c1ccc(N2CCOCC2)c(S(=O)(=O)Nc2ccc(Cl)cc2)c1	1.8µM*	·	·	·	-9%[10 µM]	-4%[9.22 µM]
O=C(c1cc2nc(-c3ccc(F)cc3)cc(C(F)(F)F)n2n1)N1CCCCC1c1cccnc1 (configuration not stated)	14µM*	·	-1%	?	-46%	8.9µM*
COCCNS(=O)(=O)c1ccc(OCC(=O)OC)c(Cl)c1	-4%	-10%	0%	-12%	-31%[0.074 µM]	3.2µM*
O=C1c2ccccc2C(=O)N1c1n[nH]c(CCc2ccccc2)n1	2%	-10%	-10%	9%	13%	25%
O=C(Nc1ccc(Cc2ccncc2)cc1)c1cccc([N+](=O)[O-])c1	7%	1.4µM*	-1%	?	10%[10 µM]	12%
CC(CS(=O)(=O)c1cccc2cccnc12)N1CCCCC1 (configuration not stated)	20µM*	·	·	-11%	-12%	17%
CCn1c(SCC(=O)N2CCCCC2C)nc2ccsc2c1=O (configuration not stated)	7.9µM*	?	-1%	?	-22%	-11%
CN1CCN(c2ccccc2NC(=O)c2ccc(N3CCCCC3)c([N+](=O)[O-])c2)CC1	22µM*	·	-4%	·	-18%[10 µM]	6%
Cc1ccc(/C=N/NC(=O)c2ccc(Br)o2)s1	7%	-13%	-6%	30%	·	12%
Cc1cc2cc(CNC(=O)c3ccc(S(=O)(=O)N(C)C)cc3)ccc2n1C	-11%	0%	0%	-9%	-6%[10 µM]	-8%
CCOC(=O)c1ccc(N2C(=O)C3CC=CCC3C2=O)cc1 (configuration not stated)	-3%	-8%	-5%	-8%	-3%	-14%
SMILES	ALDH1A1 inh	HPGD inh	KinaseGlo FLuc	LMNA splice mod	HTT ATP protect	HTT aggregate
CCCC1=NN(c2ccc([N+](=O)[O-])cc2)C(=O)/C1=C/N(C)C	?	-22%	-2%	?	-20%[10 µM]	?
O=C(NCc1ccc2c(c1)OCO2)c1ccc2c(c1)OCO2	·	·	·	·	14%[10 µM]	13%[9.22 µM]
CC(C)OCCCNS(=O)(=O)c1ccc2c(c1)OCCO2	?	-2%	1%	3%	27%	-9%
Cc1[nH]n(-c2ccccc2)c(=S)c1C=NCCCN=Cc1c(C)[nH]n(-c2ccccc2)c1=S	4µM*	28µM*	4%	?	-40%[10 µM]	5%
O=C(c1ccco1)N1CCN(CC(=O)N2c3ccccc3CCc3ccccc32)CC1	?	-6%	-1%	-6%	-13%	-19%
COC(=O)[C@@H]1CCCN1C(=O)CCc1nnc(CCc2c[nH]c3ccccc23)o1	-4%	·	-6%	·	-52%[10 µM]	-22%[9.22 µM]
N#Cc1c(/N=C\c2ccc(O)c([N+](=O)[O-])c2)sc2c1CCCC2	2.5µM*	·	1%	·	-24%	-21%
CCN1C(=O)/C(=C2/C=Cc3cc(C)ccc3N2CC)N(C)C1=S	?	-1%	10µM*	-14%	22%[10 µM]	-10%
Cc1ccc(OCc2nnc(SCc3cc(=O)[nH]c4ccccc34)n2-c2ccccc2)cc1	8%	11µM*	1%	1%	-15%[10 µM]	?
Cc1cc(C(=S)N2CCOCC2)c(C)n1-c1ccc(F)cc1	2.8µM*	·	-2%	·	·	·
CC1(C)CC(=O)C(C=Nc2ccc3cn[nH]c3c2)=C(O)C1	14µM*	-18%	-1%	8%	-37%	-12%
O=c1cc(-c2ccccc2Cl)oc2c([N+](=O)[O-])ccc(O)c12	0%	-18%	2%[39.9 µM]	·	-32%	·
CCNc1nc(NCC)n2c(SCc3ccc(F)cc3)nnc2n1	-2%	-6%	0%	-3%	13%[10 µM]	2.5µM*
N#CCCn1cc(C=C(C#N)C#N)c(-c2ccc(Cl)cc2)n1	-2%	·	4%	·	8%	7%
Nc1cc(=O)[nH]c(SCC(=O)N2CCc3ccccc3C2)n1	3%	-7%	-6%	3%	25%	4%
CC(C)Oc1ccc(C(CC(=O)NCc2ccco2)c2ccccc2)cc1 (configuration not stated)	?	11µM*	-2%	-4%	-26%	-38%
COc1ccc(N=c2scc(-c3ccc(S(=O)(=O)N4CCOCC4)cc3)n2CCCO)cc1	?	-13%	3%	?	11%[10 µM]	13µM*
